Pf growth 48h = inhibits P. falciparum growth in the first generation, 48 h; P. falciparum luciferase growth in erythrocytes, 48 h; Potency, µM (titrated, usually from 28.7 µM), for the others: at the top dose activity change, negative = inhibition, usual class: inhibitors; hit rate 5.9% among 310,000; also: potency is read from the fitted curve at half-maximal effect; % is scaled to controls: 0 for no effect and ±100 for the full control effect
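Parasite viability was followed by luminescence of a genomically integrated firefly luciferase. Cultures held 0.1% parasitemia at 2% hematocrit (final), incubated under 5% CO2 at 37 C.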
HCV inh = blocks hepatitis C virus | Huh7.5.1 HCVcc-Cre infection, luciferase reporter, 44 h | hit rate 3.4% among 340,000 | Potency, µM (top dose mostly 41.8 µM), for the others: at the top dose activity change, negative = inhibition, actives largely listed as inhibitors; also: potency is read from the fitted curve at half-maximal effect; % is scaled to controls: 0 for no effect and ±100 for the full control effect
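1,000 cells/well; 4 h culture; + compound; + HCVcc-Cre (~0.5 moi); 44 h; luciferase substrate, RT 15 min; read 15 sec.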
AMA1 RON2 block = disrupts binding of P. falciparum AMA1 to RON2 | AlphaScreen AMA1-biotinylated RON2 peptide binding | Potency, µM (series often up to 58.2 µM), inactives show top-dose activity change, negative = inhibition, usual class: inhibitors | hit rate 0.2% among 360,000 | AID 720542;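 also: potency is read from the fitted curve at half-maximal effect; 0% = vehicle wells and -100% = peptide control; nearly all actives have a fitted effect of over 45% in size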
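AMA1 (3D7) with his tag at 25 nM final met compounds first, then biotinylated RON2 peptide at 25 nM; detection used donor plus acceptor beads, 10 µg/mL apiece, read by AlphaScreen after 30 min at room temperature.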
Pf growth 96h = P. falciparum growth inhibition at 96 hour, primary screen for plastid delayed-death inhibitors; P. falciparum luciferase reporter growth, 96 h; Potency, µM (top dose mostly 28.7 µM), inactives show at the highest dose activity change, negative = inhibition, usual class: inhibitors; hit rate 6.9% among 320,000; AID 504834; also: potency is read from the fitted curve at half-maximal effect; % is scaled to controls: 0 for no effect and ±100 for the full control effect
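Readout is luminescence from an integrated firefly luciferase in P. falciparum. Red cells, 2% hematocrit and 0.05% parasitemia final, were cultured with compound through two parasite generations (96 hours) at 37 C, 5% CO2.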
Shiga toxin inh = Shiga toxin inhibition; AID 2315; Vero cells, Shiga toxin protein synthesis inhibition reporter; inhibition, % at 38.7 µM; hit rate 9.2% among 290,000; in the data active = inhibition mostly above about 28%, no sharp cut-off; inactive = mostly below about 43%; also: 0% is about no effect
Cycloheximide cs = counter-screen hit for Shiga toxin inhibitors, cycloheximide; hit rate 12% among 300,000; cell reporter, cycloheximide protein synthesis inhibition counterscreen; AID 2314; max response, %; in the data active = max response mostly above about 13%, no sharp cut-off; inactive = mostly below about 14%; also: read at 38.3 µM for the half of the compounds with a filed dose; 0% is about no effect
* marks the source's active call; other numbers are inactive results; ? = inconclusive; . = no result shown; + = active, no number; [ ] = remark or other dose. Sampled rows, rich in hits. Any-hit rate of the full collection: about 21%. Unless noted, calls follow the shape of the dose curve; as a rule, active = well fitted curve in the direction sought with a large enough effect; inconclusive = small, poorly fitted or top-dose-only effect, or another doubt; inactive = no such curve, though single readings can be large; an effect the other way counts as inactive or inconclusive.

SMILES	Pf growth 48h	HCV inh	AMA1 RON2 block	Pf growth 96h	Shiga toxin inh	Cycloheximide cs
Clc1ccc2c(c1)C(N1CCNCC1)=Nc1ccccc1O2	?	?	-1%	?	-12	-1
O=C(O)c1ccccc1C(=O)NCCc1c(C(=O)O)[nH]c2ccc(F)cc12	-1%	?	14%	29%	7	0
CCN(CC)C(=O)c1cc(-c2ccc(Br)cc2)on1	179%	-11%	9%	?	90*	47*
O=C(Cc1ccccc1)NCC(=O)OCC(=O)c1ccc(Cl)c([N+](=O)[O-])c1	0%	3%	11%	?	3	0
C/C(=N/NS(=O)(=O)c1ccc(C)cc1)c1cccc(NC(=O)c2cccc(Cl)c2)c1	-7%	?	-1%	4%	11	-15
CCc1ccc(NC(=O)c2cc(C(C)C)on2)cc1	222%	-22%	-8%	-5%	65*	36*
O=C(Nc1cccnc1)c1sc(Nc2ccccc2)nc1-c1ccccc1	11%	?	-3%	-5%	-18	-1
Cn1c(-c2ccc(F)cc2)cnc1NCc1cccc([N+](=O)[O-])c1	6%	-27%	-27%	?	-4	-3
CC(=O)c1cc2c(cc1NC(=O)C1CC1)OCO2	19%	11µM*	4%	10%	7	-2
O=C(N1CCCCC1)C12CC3CC(CC(C3)C1)C2	-15%	12%	-2%	?	0	-2
C/C(N)=C(/C#N)C(=O)CSc1nnnn1-c1ccccc1	12%	1%	-4%	36%	10	-3
O=C(Nc1ccc(Nc2ccccc2)cc1)c1c(Cl)cccc1Cl	.	10µM*	-18%	.	.	.
COc1ccc(NC(=O)CS(=O)(=O)Cc2nc(-c3ccc(C)cc3)oc2C)cc1	42%	-13%	-2%	-26%	-1	-1
CCCCCCSc1ccc([C@H]2N[C@@](Cc3ccccc3)(C(=O)OC)[C@H]3C(=O)N(C)C(=O)[C@@H]23)cc1	0.29µM*	-29%[8.37 µM]	-3%	?	.	.
COc1cc2ccccc2cc1C(=O)Nc1cccnc1	112%	32µM*	-3%	.	76*	33*
COc1cc(/C=N/N=C(/C(=O)c2ccccc2)c2ccccc2)cc(OC)c1O	-7%	?	-30%	?	7	5
CSc1sc(C(=O)OC(C)C)c2c1C(=O)CC(C)(C)C2	7.4µM*	-16%	-1%	?	-8	2
COc1cc(CNc2ccc3c(c2)CCC3)cc(OC)c1O	25%	21%	?	10%	63*	30*
COc1ccc(Cl)cc1Cn1c(C)c(C(=O)NCc2cccc([N+](=O)[O-])c2)sc1=O	.	.	-18%	.	.	.
O=C(NCc1ccco1)c1cc(-c2ccccc2)c(N2CCOCC2)s1	.	8.9µM*	-3%	?	-18	-5
Cc1ccc(S(=O)(=O)N2CCCCC2)cc1NC(=S)NC(=O)c1ccco1	?	?	18%	4.1µM*	16	8
CSC1=C(C#N)C(c2ccc(C)s2)CC(=O)N1 (configuration not stated)	12%	-3%	-6%	2.3µM*	-21	-2
CN(C)c1cc2c3ccccc3n(C)c2cc1N	.	?	3.5µM*	.	.	.
CN(C)c1ccc(C=C2C=Cc3ccccc32)cc1	.	-14%	?	.	.	.
CCOP(=O)(OCC)c1nc(Cc2ccccc2)oc1NCc1ccccc1	9.3µM*	-10%	-8%	10µM*	-4	-2
SMILES	Pf growth 48h	HCV inh	AMA1 RON2 block	Pf growth 96h	Shiga toxin inh	Cycloheximide cs
CC(C)N(C(=O)[C@H]1CC(CC(=O)NCc2cccc(C(F)(F)F)c2)C(=O)N2CCc3c([nH]c4ccccc34)[C@]12C)C(C)C (some centres not stated)	.	10µM*	-16%	.	.	.
Oc1ccc(C2N=C(c3ccccc3)NC(c3ccccc3)=N2)cc1	-13%	7%	1%	12µM*	-9	9
COc1ccccc1-n1c(C)cc(/C=C2/C(=N)N3C(=NC2=O)SN=C3S(C)(=O)=O)c1C	?	16%	-4%	?	116*	24*
CCOC(=O)c1ccc(-n2nc(C)cc2C)cc1	34%	12%	-2%	67%	+	15*
CC(=O)O[C@]1(C(C)=O)CC[C@H]2[C@@H]3C=CC4=CC(=O)C=C[C@]4(C)[C@H]3CC[C@@]21C	12µM*	-3%	-8%	4.7µM*	-2	-2
CCN(CC)S(=O)(=O)c1ccc(C(=O)NNC(=O)c2cccs2)cc1	0%	13%	36%	0.15µM*	10	3
Cc1cc(C(=O)O)cc(S(=O)(=O)Nc2ccccc2C(=O)NC2CC2)c1C	18%	10%	9%	69%	.	.
COc1ccc(N=NC2=C(O)CC(C)(C)CC2=O)cc1	6%	0%	-19%	?	124*	47*
CCc1cccc2c(=O)c(C(=O)N3CCOCC3)c[nH]c12	6%	15%	6%	?	44	-2
CN(CC(=O)Nc1cccc(S(=O)(=O)N(C)c2ccccc2)c1)Cc1cccs1	.	.	-15%	.	.	.
Cn1c(=O)n(CC(=O)N2CCC3(CC2)OCCO3)c(=O)c2ccccc21	43%	-6%	-5%	1.7µM*	-13	4
Cc1ccc(-c2cc(=O)c3ccccc3[nH]2)cc1	?	?	-1%	?	112*	29*
CC(OC(=O)c1ccc(S(=O)(=O)NCc2ccco2)cc1)C(=O)Nc1ccc(Cl)cn1 (configuration not stated)	2%	-3%	-8%	1%	68*	38*
Cc1ccc(CNC(=O)CCc2cn(C)c3ccccc23)cc1	17%	-19%	-19%	13µM*	-1	-3
O=C(N/N=C/c1ccc2c(c1)OCO2)c1ccc(NS(=O)(=O)c2cccs2)cc1	22%	11%	20%	16%	81*	24*
CCC(=O)Nc1ccc(NC(=O)c2cccc(OC)c2)nc1	392%	0%	-13%	-8%	24*	23*
CCOc1[nH]n(-c2ccccc2)c(=O)c1C=Nc1ccc(C)cc1	-7%	-16%	-1%	6%	9	13
N#Cc1ccc(OCC(=O)Nc2ccc3[nH]c(=O)[nH]c3c2)cc1	-1%	18%	-3%	20%	.	.
CCOC(=O)N1CCN(C(=O)CSc2nnc(CNC(=O)c3c(F)cccc3Cl)o2)CC1	14%	9%	0%	12µM*	-16	-5

Compound activity as filed in PubChem.
